The text below walks through data of PubChem BioAssay AID1688 (National Center for Advancing Translational Sciences (NCATS), 2009).

In all, about 220,000 compounds went through this assay and about 2,400 (1.1%) were called active. Another 7% or so got no clear call; they are omitted. Calls follow the shape of the dose curve; as a rule, active = well fitted inhibition curve with a large enough effect; inconclusive = small, poorly fitted or top-dose-only effect, or effect the other way; inactive = no such curve, though single readings can be large or run the other way. Shown is part of a subset that was picked to be rich in actives. Entries that show only a call come without a potency.
Potency is read from the fitted curve at half-maximal effect.

The assay can be described thus: qHTS Multiplex Assay to Identify Dual Action Probes in a Cell Model of Huntington: Aggregate Formation (GFP). Also: nearly all actives have a fitted effect of over 60% in size. The settings on record: PC12 HttQ103-GFP aggregates, Acumen cytometry, 40 h; series mostly up to 9.22 µM. From the text: NIH Chemical Genomics Center [NCGC]
NIH Molecular Libraries Probe Production centers Network [MLPCN]
Assay Submitter (PI): Wei Zheng
Huntington's disease is a neurodegenerative disorder caused by a trinucleotide repeat expansion in Exon 1 of the Huntingtin gene. The CAG trinucleotide encodes glutamine and polyglutamine expansions cause cell death in selective areas of the brain. Huntington polyglutamine repeats have the tendency to form aggregates which are observable in later stages of the disease. The exact nature of the aggregates, whether toxic, protective, or insignificant, is unclear.
A stable PC12 cell line containing a gene fusion of Exon 1 of the Huntingtin gene linked to GFP under the control of the inducible ecdysone promoter were used as the cell-based model of Huntington Disease for high throughput screening. Exon 1 of the Huntingtin gene contained an expansion of 103 polyglutamines (Q103) which, when expressed, caused cell death and distinct, bright GFP aggregates. The amount of cell death and the size and intensity of GFP aggregates increased over time and induction level. The cell death were quantified with a measurement of ATP content in the cells. A maximal 40-50% of cell death was observed when the Huntington gene was induced in this cell line.
We optimized this assay in a homogeneous 1536 well format. A quantitative high throughput screen (qHTS) was conducted on the PC12 cells which were induced to express the toxic fusion construct. Small molecules which reduced aggregate formation were identified bu using a laser scanning cytometer calibrated to detect the aggregates in cell lysates.
PC12 cells stably containing a construct with an ecdysone inducible promoter expressing GFP fused to the exon 1 of HTTQ103 (Huntington protein which containing a 103 ployglutamine expansion) were used.
NCGC Assay Protocol Summary:
Sequence, Parameter, Description
1, Reagent, 5 uL 1500 cells/well 1536 TC treated White clear bottom plate
2, Compound, 23 nL Tebufenozide inducer (100 nM final) to all columns
3, Compound, 23 nL 40 uM to 0.5 nM Libraries
5, Reagent, 5 ul ATPLite cell death assay reagent
6, Detector, Aggregate quantitation by Acumen Explorer
Media consisted of phenol red free DMEM + 5% equine serum (Hyclone # SH30072.03 ), 5% supplemented Bovine Calf Serum (Hyclone # SH30074.03 ), 1x pen/strep, no G418
Acumen Explorer was used to quantitate GFP aggregates using the following criteria: […] laser excitation, 500-530 nm emission, the PMT was set at a voltage of 450 volts, and objects ranging in size of […] in size having a signal of 6 STDEV above background were collected.
Control columns: 1 = DMSO, 2= 2 uM teb dilns (1:1), 4 = 100 nM Teb inducer. Sample columns received 100 nM Teb.
On the technique in general: qHTS replaces the single test concentration by a dilution series.
In the case of `O=Cc1cn(Cc2ccc(F)cc2Cl)c2ccccc12`, the Potency is 10 µM (active).

For `COc1cccc(CN2CCCC(C(=O)c3ccccc3SC)C2)c1O` (stereo not given), the Potency result was “inactive”. Turning to `COc1ccc(-n2c(-c3ccccc3)nc3ccccc3c2=O)cc1`, the Potency entry was “inactive”. To `CCCCCn1c(=O)c(C(=O)Nc2c(C)n(C)n(-c3ccccc3)c2=O)c(O)c2ccccc21` belongs “inactive”. To `CCCCC(=O)N/N=C/c1c(O)n(CCC2=CCCCC2)c(=O)[nH]c1=O` belongs “inactive”; to `CN1CCCC(=C(c2cccs2)c2cccs2)C1`, “inactive”; to `O=C(N/N=C/c1ccc([N+](=O)[O-])o1)c1cc([N+](=O)[O-])cc([N+](=O)[O-])c1O`, “inactive”. To `CCCCCn1c(=O)c(C(=O)NCc2ccccn2)c(O)c2ccccc21` belongs 31.6 µM (active); to `CC[N+]1(CCOC(=O)C(O)(c2ccccc2)c2ccccc2)CCCCC1`, “inactive”; to `CC1C2Cn3c(nc4ccccc43)C1N(C)O2` (stereo not given), “inactive”. Consider `CCCCC(=O)N/N=C/c1c(O)n(-c2ccccc2)c(=O)[nH]c1=O`, for which the Potency entry was “inactive”. To `CC(Cc1ccccc1)NC=O` (stereo not given) belongs “inactive”.

As to `CCCn1c(C(=O)c2ccccc2OC)nc2ccccc21`, the Potency entry is “inactive”. The same measure for `CCCCC(=O)N/N=C/c1c(O)n(CC)c(=S)n(CC)c1=O`: 3.98 µM (active); for `CC(C)c1ccc(-n2c(O)c(/C=N/N3CCOCC3)c(=O)[nH]c2=S)cc1`: “inactive”. To `c1ccc2sc(SNC3CCCCC3)nc2c1` belongs “inactive”; to `CN1CCN(/N=C/c2c[nH]c3ccccc23)CC1`, “inactive”; to `Cc1ncc(CC(=O)n2cc(C(=O)c3cc(Cl)ccc3O)cn2)s1`, 14.1 µM (active). As for `COC([CH2][Hg])CNC(=O)c1ccccc1OCC(=O)O` (stereo not given), the Potency result is “inactive”. To `C=CCN1CCC23c4c5ccc(O)c4O[C@H]2C(=O)CC[C@@]3(O)C1C5` (stereo not given in full) belongs “inactive”.
